Records with an inconclusive call do not appear. Activity calls are given as the source filed them. The call rests on the fitted dose curve; in most records, active means well fitted curve in the direction sought with a large enough effect; inconclusive means small, poorly fitted or top-dose-only effect, or another doubt; inactive means no such curve, though single readings can be large or run the other way.

Sequence of Polyunsaturated fatty acid lipoxygenase ALOX15 (Homo sapiens) (P16050 whole entry, looked up): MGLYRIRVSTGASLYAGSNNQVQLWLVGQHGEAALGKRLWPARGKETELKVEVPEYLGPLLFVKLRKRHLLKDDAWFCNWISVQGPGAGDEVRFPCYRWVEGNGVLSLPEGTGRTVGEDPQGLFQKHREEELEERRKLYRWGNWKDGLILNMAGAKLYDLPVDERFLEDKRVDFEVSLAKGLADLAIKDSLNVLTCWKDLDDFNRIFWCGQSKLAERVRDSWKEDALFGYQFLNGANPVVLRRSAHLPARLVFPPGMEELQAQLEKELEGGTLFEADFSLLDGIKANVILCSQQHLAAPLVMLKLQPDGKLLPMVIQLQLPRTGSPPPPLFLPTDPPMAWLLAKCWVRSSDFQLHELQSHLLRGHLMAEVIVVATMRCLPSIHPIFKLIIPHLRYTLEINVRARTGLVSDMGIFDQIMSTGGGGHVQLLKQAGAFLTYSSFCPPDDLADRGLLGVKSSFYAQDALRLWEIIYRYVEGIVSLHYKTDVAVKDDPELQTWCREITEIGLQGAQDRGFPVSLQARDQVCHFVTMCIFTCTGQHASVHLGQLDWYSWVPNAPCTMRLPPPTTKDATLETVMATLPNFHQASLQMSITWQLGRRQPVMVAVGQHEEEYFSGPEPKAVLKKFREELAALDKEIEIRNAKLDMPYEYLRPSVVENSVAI

The assay has as its target Polyunsaturated fatty acid lipoxygenase ALOX15 (Homo sapiens) (UniProt P16050). In words: Counterscreen qHTS for inhibitors of human arachidonate 12S-lipoxygenase (ALOX12): ALOX15 Assay. The conditions noted are these: purified ALOX15 enzyme activity; series mostly up to 110 µM. An outline of the steps: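 Xylenol orange–ferric complex formation, read as the 573 nm to 405 nm absorbance ratio, tracks product from 50 uM arachidonic acid turned over for 30 min at RT. Enzyme is 40 nM ALOX15, pH 7.5 HEPES buffer, compound-preincubated 15 min.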
(Counterscreens check selectivity or assay interference.)
Consider `COc1ccccc1CNc1ncnc2c1CN(C1CCCNCC1)C(=O)CN2C` (configuration not stated), for which the compound was classed as inactive. As for `COc1ccc(CN2CCCC3(Cc4ccccc4CNC3=O)C2)cc1` (configuration not stated), the result was inactive. Regarding `O=C1NCc2ccccc2CC12CCN(Cc1ccc(-c3ccccc3)cc1)CC2`, the compound was called inactive. `Cc1ccc(-c2ccc(CN)cc2)cc1Cl`: the outcome was inactive.

For the compound `COc1ccc(CC(=O)N2Cc3ccccc3CC23CCCN(C(=O)CCCN)C3)cc1` (configuration not stated), the compound was classed as inactive. As for `c1ccc(NCCN2CCCC2)cc1`, the call was inactive.

Consider `CNCc1cccn1C`, for which the result was inactive. Regarding `CC(C)[S+](=O)([O-])N1CCN(c2ccc(C=O)cc2)C(=O)C1`, the compound was called inactive. Regarding `Cn1cccc1CN1CCC2(CC1)C(=NC1CCCCC1)NC(=O)N2c1cc(F)cc(F)c1`, the outcome was inactive. For the compound `O=C1NCc2ccccc2CC12CCN(Cc1c(Cl)cncc1Cl)C2` (configuration not stated), the result was inactive. Consider `Cc1cc(C(=O)NCc2ccncc2)c2c(C3CCNCC3)noc2n1`, for which the call was inactive. Take `O=C1Nc2ccccc2CN(C/C=C/c2ccccc2)C12CCNC2` (configuration not stated): the outcome was inactive. Consider `Cc1cc(C(=O)N2CCOCC2)c2c(C3CCNCC3)noc2n1`, for which the outcome was inactive. As to `CCc1ccc(CN2CCCC23Cc2ccccc2CNC3=O)cc1` (configuration not stated), the compound was called inactive. For the compound `COc1ccc(-c2cc(C(=O)NC3CC3)c3c(C)nn(-c4ccccc4)c3n2)cc1`, the compound was classed as inactive. With `N#Cc1ccc(CN2CCn3c(nn(-c4cccc(Cl)c4)c3=O)C2)cc1`, the outcome was inactive.

With `NCCC(=O)N1Cc2ccccc2CC2(CCCCN2CC2CCNCC2)C1` (configuration not stated), the compound was classed as inactive. To `O=C(NCC(F)(F)F)c1cc(C2CC2)nc2c1c(C1CCCN1)nn2-c1ccccc1` (configuration not stated) belongs “inactive”; to `COc1ccc(N2CC3CCC(C2)N3C(C)=O)cc1`, “inactive”; to `O=C1NCCN1C1CCN(Cc2ccc(F)cc2)CC1`, “inactive”. As for `CN1CC(=O)N(C2CCCNCC2)Cc2c1ncnc2N1CCC(N2CCCC2)CC1` (configuration not stated), the result was inactive. As to `O=C1NCc2ccccc2CC12CCN(Cc1ccc([N+](=O)[O-])cc1)C2` (configuration not stated), the outcome was inactive. Consider `NCc1ccccc1-c1cc(C(F)(F)F)ccc1Cl`, for which the compound was classed as inactive. In the case of `CCOC(=O)C1CC1CN1CCCC2(Cc3ccccc3CNC2=O)C1` (configuration not stated), the call was inactive. As for `Nc1ccc(CN2CCCC3(Cc4ccccc4CNC3=O)C2)cc1` (configuration not stated), the outcome was inactive. In the case of `CN(C)CCCC(=O)N1Cc2ccccc2CC2(CCCCN2Cc2ccccc2)C1` (configuration not stated), the call was inactive. `CN1CC(=O)N(C2CCNCC2)Cc2c(NCC3CCCCC3)ncnc21`: the compound was called inactive.

For the compound `COc1ccc(-c2cc(C(=O)NCC3CC3)c3c(C4CCNC4)noc3n2)cc1` (configuration not stated), the call was inactive. Regarding `CC(=O)NC1CC2(CCN(C(=O)Cc3cnc[nH]3)CC2)c2ccccc21` (configuration not stated), the call was inactive. Consider `FC(F)(F)c1ccc(N2C3CCC2CN(Cc2cccc(-c4cccs4)c2)C3)cc1`, for which the compound was classed as inactive. `Fc1ccc(OC2CN(Cc3cccc4ccccc34)C2)cc1F`: the compound was called inactive. Take `CN1CC(=O)N(C2CCCNCC2)Cc2c(NCC(C)(C)C)ncnc21` (configuration not stated): the outcome was inactive. Take `COC[C@@H]1CCCN1c1ncnc2c1CN(C1CCCNCC1)C(=O)CN2C` (some centres not stated): the outcome was inactive.

Regarding `O=C(O)CCCC(=O)N1Cc2ccccc2CC2(CCCN2Cc2ccccc2)C1` (configuration not stated), the outcome was inactive. In the case of `NCc1ccc(-c2cccc(O)c2)cc1`, the compound was classed as inactive. `O=C(c1ccccc1)N1CCCC2(CC(c3cccnc3)=NO2)C1` (configuration not stated): the call was inactive. On to `CCOC(=O)N1CCC(NC)CC1`, for which the compound was called inactive.

The values above are taken from PubChem BioAssay AID1671192 (National Center for Advancing Translational Sciences (NCATS), 2021).
